PubChem BioAssay (Tox21)
Results filed as inconclusive are left out. Active and inactive are the calls of the source. Unless noted, calls follow the shape of the full dose curve.

Experiments:
[1] = Nuclear factor erythroid 2-related factor 2/antioxidant responsive element (Nrf2/ARE) small molecule agonists: qHTS cell viability counter screen in human keratinocytes (AID 1919968; active = well fitted curve in the direction sought with a large enough effect in the repeat runs; an effect the other way counts as inactive or inconclusive; also: nearly all actives have a fitted effect of over 55% in size; also: potency is read from the fitted curve at half-maximal effect)
In short: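 Cytotoxicity was multiplexed with the Nrf2/ARE luciferase assay in the same wells. Stably transfected HaCaT keratinocytes were treated with test compounds for 23 h at 37 C. Cell viability was then measured by CellTiter-Fluor fluorescence.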

[2] = biological target: Gonadotropin-releasing hormone receptor (Homo sapiens) (UniProt P30968); experiment: Human gonadotropin-releasing hormone receptor (GnRHR) small molecule agonists, calcium flux assay in GnRHR-HEK293 cells (AID 1920063); also: nearly all actives have a fitted effect of over 35% in size
In short: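 Agonist activity was measured as intracellular calcium flux in HEK293 cells engineered to stably express human GnRHR. After dye loading for 1 hour at 37 C, compounds in DMSO were added and fluorescence was followed for 3 minutes.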

[3] = biological target: KiSS-1 receptor (Homo sapiens) (UniProt Q969F8); experiment: Human kisspeptin (KISS1R) small molecule agonists, calcium flux assay in KISS1R-HEK293 cells (AID 1920064; active = well fitted curve in the direction sought with a large enough effect in the repeat runs; an effect the other way counts as inactive or inconclusive)
In short: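 Agonist activity is monitored as intracellular calcium rise in engineered HEK293 cells carrying human KISS1R. Cells are dye-loaded for 1 h at 37 C before compound addition, and fluorescence is recorded for 3 min.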

[4] = G protein-coupled receptor (GPCR) small molecule agonists, calcium flux assay: HEK293 wild type cell line counter screen (AID 1920065)
In short: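 Seed cells, incubate 18 h (37 C, 5% CO2); add calcium dye, 1 h at 37 C; pin-transfer compounds, ATP control or DMSO; read fluorescence 480/540 nm each second for 3 min.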

[5] = p53 small molecule agonists, cell-based qHTS assay with human liver microsomes: qHTS cell viability counter screen (AID 1963579); also: nearly all actives have a fitted effect of over 45% in size
In short: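 Metabolically activated exposure: compounds, human liver microsomes and NADPH (0.5 mg/mL final apiece) were added to p53RE-bla cells seeded 5 h earlier, left 16 h at 37 C, and then assessed for viability by CellTiter-Glo luminescence.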

[6] = p53 small molecule agonists, cell-based qHTS assay with rat liver microsomes: qHTS cell viability counter screen (AID 1963580); also: nearly all actives have a fitted effect of over 45% in size
In short: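 Rat liver microsome (0.5 mg/mL final) and NADPH (0.5 mg/mL final) co-incubation with compounds for 16 h at 37 C on HCT-116 p53RE-bla cells; cytotoxicity taken from intracellular ATP luminescence.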

[7] = p53 small molecule agonists, cell-based qHTS assay: qHTS cell viability counter screen (AID 1963581); also: nearly all actives have a fitted effect of over 45% in size
In short: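 Viability was counter-screened in parallel with the p53 agonist reporter by measuring intracellular ATP luminescence in the same HCT-116 p53RE-bla wells after 16 h compound treatment at 37 C.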

[8] = p53 small molecule agonists, cell-based qHTS assay (AID 1963582; active = well fitted activation curve with a large enough effect in the signal ratio in the repeat runs, not every such curve was filed as active; the % refers to the signal ratio)
In short: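 Cells carrying a p53-responsive bla reporter are treated with test compounds for 16 h at 37 C; beta-lactamase activity is then detected with LiveBLAzer B/G FRET substrate after 2 h at room temperature.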

[9] = biological target: 5-hydroxytryptamine receptor 2A (Homo sapiens) (UniProt P28223); experiment: 5-hydroxytryptamine receptor 2A (HTR2A) small molecule antagonists, cell-based qHTS assay (AID 1963586); also: nearly all actives have a fitted effect of over 45% in size; also: potency is read from the fitted curve at half-maximal effect
In short: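 CHO cells stably expressing human HTR2A were plated for 18 h at 37 C, then loaded with calcium dye for 1 h. Compounds were preincubated 5 min at room temperature before DOI (4 nM solution) was added. Kinetic fluorescence was read for 3 min.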

[10] = biological target: 5-hydroxytryptamine receptor 2A (Homo sapiens) (UniProt P28223); experiment: 5-hydroxytryptamine receptor 2A (HTR2A) small molecule agonists, cell-based qHTS assay (AID 1963587); also: nearly all actives have a fitted effect of over 30% in size
In short: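 Kinetic calcium-flux fluorescence (2 min, 1 sec intervals) after compound addition in agonist mode. HTR2A-CHO cells were cultured 18 h, then dye-loaded 1 h at 37 C.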

[11] = biological target: Muscarinic acetylcholine receptor M1 (Homo sapiens) (UniProt P11229); experiment: Cholinergic receptor muscarinic 1 (CHRM1) small molecule antagonists, cell-based qHTS assay (AID 1963588); also: nearly all actives have a fitted effect of over 40% in size
In short: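 Compounds were tested at 15 concentrations in three independent runs. Dye-loaded CHRM1-CHO cells were exposed 5 min at room temperature before stimulation by acetylcholine added at 50nM. Intracellular calcium was read kinetically on FDSS for 3 min.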

[12] = biological target: Muscarinic acetylcholine receptor M1 (Homo sapiens) (UniProt P11229); experiment: Cholinergic receptor muscarinic 1 (CHRM1) small molecule agonists, cell-based qHTS assay (AID 1963589); also: nearly all actives have a fitted effect of over 35% in size
In short: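 Cells were plated and incubated 18 h at 37 C/5% CO2, loaded with calcium dye for 1 h at 37 C, then treated with compounds in DMSO. Fluorescence was recorded kinetically at 1 sec intervals.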

[13] = cAMP Responsive Elements (CRE) small molecule agonists, cell-based qHTS assay (AID 1963590)
In short: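 Cells carrying a CRE-driven beta-lactamase reporter (HEK 293T) are seeded, incubated overnight (18 h), and treated with test compounds for 3 h at 37 C; reporter activity is then detected with a FRET substrate after 2 h at room temperature.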

[14] = cAMP Responsive Elements (CRE) small molecule antagonists, cell-based qHTS assay (AID 1963591; active = well fitted inhibition curve with a large enough effect in the signal ratio in the repeat runs, not every such curve was filed as active; the % refers to the signal ratio)
In short: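 Cells (CRE-bla HEK 293T, DMEM with 10% dialyzed FBS and 25 mM HEPES) are seeded and incubated 18 h. Compounds are added with NKH477 agonist at 0.25 uM final for 3 h, then FRET substrate for 2 h.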

[15] = biological target: Beta-2 adrenergic receptor (Homo sapiens) (UniProt P07550); experiment: Adrenergic beta2 receptor (ADRB2) small molecule antagonists, cell-based qHTS assay (AID 1963592); also: series mostly up to about 92 µM; nearly all actives have a fitted effect of over 50% in size
In short: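 Assay format: CHO-ADRB2 cells, 18-20hr seeding at 37C/5% CO2, then compound plus 1nM isoproterenol agonist mix for 0.5hr RT. Homogeneous time-resolved fluorescence cAMP detection after 1hr, expressed as 665/615 nm ratio.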

[16] = biological target: Beta-2 adrenergic receptor (Homo sapiens) (UniProt P07550); experiment: Adrenergic beta2 receptor (ADRB2) small molecule agonists, cell-based qHTS assay (AID 1963593);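 also: CHO cells stably overexpressing human ADRB2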
In short: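 CHO cells stably over-expressing ADRB2 were plated overnight at 37C, then dosed with compounds plus a stimulation mix containing 100uM IBMX and 25uM Ro-20-1724 for 0.5hr at room temperature. cAMP was measured by HTRF competition, 1hr.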

[17] = biological target: D(2) dopamine receptor (Homo sapiens) (UniProt P14416); experiment: Dopamine D2 receptor (DRD2) small molecule agonists, cell-based qHTS assay (AID 1963594); also: nearly all actives have a fitted effect of over 35% in size
In short: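 cAMP accumulation in DRD2-HEK293 cells measured by HTRF after 1 h detection; compounds added 10 min before NKH477 (200nM […]) forskolin-analogue stimulation, 30 min at room temperature, with Ro20-1724 present at 0.1 mM final.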

[18] = biological target: D(2) dopamine receptor (Homo sapiens) (UniProt P14416); experiment: Dopamine D2 receptor (DRD2) small molecule antagonists, cell-based qHTS assay (AID 1963595; active = well fitted inhibition curve with a large enough effect in the signal ratio in the repeat runs, with a control signal flat; the % refers to the signal ratio)
In short: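 Antagonist mode in DRD2-HEK293 cells: after compound addition with 0.1 mM Ro20-1724, cells received quinpirole (12 nM) and NKH477 (200 nM) for 30 min at room temperature; HTRF cAMP read after 1 h detection.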

[19] = p53 small molecule agonists, cell-based qHTS assay with rat liver microsomes (AID 1963578)
In short: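 Agonist mode in p53RE-bla reporter cells, with compounds co-incubated 16 h at 37 C alongside 0.5 mg/mL rat liver microsomes and 0.5 mg/mL NADPH (final), followed by a 2 h LiveBLAzer detection step.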

Measured: Potency

Beta-2 adrenergic receptor (Homo sapiens), sequence (P07550 whole entry, looked up): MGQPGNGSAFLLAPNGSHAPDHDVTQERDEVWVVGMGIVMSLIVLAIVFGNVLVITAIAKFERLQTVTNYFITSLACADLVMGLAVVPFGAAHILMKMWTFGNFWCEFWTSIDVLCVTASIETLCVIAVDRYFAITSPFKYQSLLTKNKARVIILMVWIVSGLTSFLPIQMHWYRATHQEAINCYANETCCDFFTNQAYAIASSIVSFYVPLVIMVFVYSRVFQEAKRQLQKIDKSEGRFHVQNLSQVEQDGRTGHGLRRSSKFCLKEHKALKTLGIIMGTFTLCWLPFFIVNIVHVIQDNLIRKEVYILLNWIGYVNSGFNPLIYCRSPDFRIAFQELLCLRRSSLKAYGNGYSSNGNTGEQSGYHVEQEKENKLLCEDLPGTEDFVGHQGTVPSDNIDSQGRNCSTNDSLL
Gonadotropin-releasing hormone receptor (Homo sapiens), sequence (P30968 whole entry, looked up): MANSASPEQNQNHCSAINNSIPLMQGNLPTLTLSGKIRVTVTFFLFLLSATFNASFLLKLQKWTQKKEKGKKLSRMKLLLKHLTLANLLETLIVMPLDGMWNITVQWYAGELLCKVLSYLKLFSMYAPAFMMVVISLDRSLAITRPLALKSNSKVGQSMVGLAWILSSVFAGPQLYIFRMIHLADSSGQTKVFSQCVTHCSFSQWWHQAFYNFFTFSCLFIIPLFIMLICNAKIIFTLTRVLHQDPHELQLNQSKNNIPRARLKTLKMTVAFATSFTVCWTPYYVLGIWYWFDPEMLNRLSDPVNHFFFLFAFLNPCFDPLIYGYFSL
Muscarinic acetylcholine receptor M1 (Homo sapiens), sequence (P11229 whole entry, looked up): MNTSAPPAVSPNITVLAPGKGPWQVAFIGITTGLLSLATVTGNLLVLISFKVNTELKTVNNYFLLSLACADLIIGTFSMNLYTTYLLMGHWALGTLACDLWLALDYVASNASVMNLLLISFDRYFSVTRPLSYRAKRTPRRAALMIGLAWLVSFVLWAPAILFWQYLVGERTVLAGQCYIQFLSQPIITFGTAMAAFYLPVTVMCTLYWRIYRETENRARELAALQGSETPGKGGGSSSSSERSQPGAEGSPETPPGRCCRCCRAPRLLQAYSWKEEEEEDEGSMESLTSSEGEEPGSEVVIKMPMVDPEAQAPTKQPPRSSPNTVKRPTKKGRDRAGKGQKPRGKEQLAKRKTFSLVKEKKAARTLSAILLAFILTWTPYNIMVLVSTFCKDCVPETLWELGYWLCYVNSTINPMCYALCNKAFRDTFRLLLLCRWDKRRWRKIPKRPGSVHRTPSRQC
5-hydroxytryptamine receptor 2A (Homo sapiens), sequence (P28223 whole entry, looked up): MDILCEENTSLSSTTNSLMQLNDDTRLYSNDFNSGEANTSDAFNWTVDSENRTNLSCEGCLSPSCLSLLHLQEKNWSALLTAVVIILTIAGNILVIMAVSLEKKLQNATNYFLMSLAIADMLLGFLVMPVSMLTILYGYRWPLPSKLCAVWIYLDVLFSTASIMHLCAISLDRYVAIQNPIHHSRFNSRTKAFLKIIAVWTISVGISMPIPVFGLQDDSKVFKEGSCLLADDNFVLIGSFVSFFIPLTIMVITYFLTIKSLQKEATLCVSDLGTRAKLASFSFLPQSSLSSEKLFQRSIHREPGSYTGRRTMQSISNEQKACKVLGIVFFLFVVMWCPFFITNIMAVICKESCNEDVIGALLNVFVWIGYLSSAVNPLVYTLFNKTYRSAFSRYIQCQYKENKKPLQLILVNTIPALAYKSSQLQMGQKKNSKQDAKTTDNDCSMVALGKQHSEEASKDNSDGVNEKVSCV
KiSS-1 receptor (Homo sapiens), sequence (Q969F8 whole entry, looked up): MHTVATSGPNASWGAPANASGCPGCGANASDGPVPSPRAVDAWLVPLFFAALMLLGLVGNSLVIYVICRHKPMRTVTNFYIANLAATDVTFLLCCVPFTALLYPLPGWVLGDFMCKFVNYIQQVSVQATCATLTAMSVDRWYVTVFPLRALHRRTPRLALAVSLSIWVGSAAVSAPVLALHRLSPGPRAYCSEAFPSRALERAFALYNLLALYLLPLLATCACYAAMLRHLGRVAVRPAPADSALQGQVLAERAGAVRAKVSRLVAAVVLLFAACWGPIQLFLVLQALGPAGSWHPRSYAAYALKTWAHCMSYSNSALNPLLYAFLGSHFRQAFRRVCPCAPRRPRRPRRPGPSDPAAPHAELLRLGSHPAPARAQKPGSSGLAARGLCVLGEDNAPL
D(2) dopamine receptor (Homo sapiens), sequence (P14416 whole entry, looked up): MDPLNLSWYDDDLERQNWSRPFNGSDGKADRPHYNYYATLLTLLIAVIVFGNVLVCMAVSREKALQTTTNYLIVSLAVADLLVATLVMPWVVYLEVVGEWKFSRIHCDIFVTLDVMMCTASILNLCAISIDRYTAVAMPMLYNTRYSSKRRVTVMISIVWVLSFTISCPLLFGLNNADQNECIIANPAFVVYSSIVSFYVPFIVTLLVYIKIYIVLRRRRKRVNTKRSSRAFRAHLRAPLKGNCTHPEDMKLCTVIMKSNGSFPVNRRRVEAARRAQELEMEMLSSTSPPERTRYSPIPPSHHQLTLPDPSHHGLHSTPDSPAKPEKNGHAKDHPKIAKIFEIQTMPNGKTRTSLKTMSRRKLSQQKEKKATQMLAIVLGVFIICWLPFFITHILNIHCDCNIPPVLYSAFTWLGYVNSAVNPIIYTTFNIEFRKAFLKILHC

CCOP(=S)(OCC)SCCl
inactive: [1] | [2] | [3] | [4] | [5] | [6] | [7] | [8] | [9] | [10] | [11] | [12] | [13] | [14] | [15] | [16] | [17] | [18]

C[C@]12Cc3cn[nH]c3C[C@@H]1CC[C@@H]1[C@@H]2CC[C@@]2(C)[C@H]1CC[C@]2(C)O
active: [1] 29.8 µM
inactive: [2] | [3] | [4] | [5] | [6] | [7] | [8] | [15] | [17]

CCc1cccc(C)c1N(C(=O)CCl)[C@@H](C)COC
inactive: [1] | [2] | [3] | [4] | [5] | [6] | [7] | [8] | [9] | [10] | [11] | [12] | [13] | [15] | [17] | [18]

CCCCC/C=C\C/C=C\C/C=C\C/C=C\CCCC(=O)NCC(=O)O
inactive: [1] | [2] | [3] | [4] | [19] | [5] | [6] | [12] | [15] | [16]
active: [9] 14.5 µM

COc1ccc(/C(=C/C(=O)N2CCOCC2)c2ccc(Cl)cc2)cc1OC
inactive: [1] | [2] | [3] | [4] | [19] | [5] | [6] | [8] | [10] | [11] | [12] | [15] | [16] | [17] | [18]
